{"source": "PubChem BioAssay (EPA / NIEHS)", "note": "Activity calls are given as the source filed them. How the source made its calls: active means hit-call score of the fitted dose curve at least 0.9, where 1 is the maximum; inactive means score below 0.9."}
{"read-out": "CYP2C8 (gene 1558)", "assay": "LTEA_HepaRG_CYP2C8: Life Technologies and Expression Analysis (LTEA) Assay for CYP2C8 using HepaRG (AID 2283483)", "details": "mRNA level, 48 h; actives raise or lower the signal", "protocol": "LTEA_HepaRG is a cell based, multiplexed-readout assay that uses HepaRG, a human liver cell line, with measurements taken at 48 hours after chemical dosing on a 96-well plate.LTEA_HepaRG_CYP2C8 is one of 102 assay component(s) measured in the LTEA HepaRG cell culture assay. It is a marker of NR mediated metabolism.Data from the assay component LTEA_HepaRG_CYP2C8 was analyzed into 1 endpoint. This assay endpoint, LTEA_HepaRG_CYP2C8, was analyzed with bidirectional fitting relative to DMSO as the negative control and baseline of activity. Using a type of inducible reporter, measures of mRNA induction for gain or loss-of-signal activity can be used to understand regulation of transcription factor activity. To generalize the intended target to other relatable targets, this assay endpoint is annotated to the cyp intended target family, where the subfamily is xenobiotic metabolism.\nA total of 1060 chemcials from the ToxCast library were tested in eight-point concentration-response experiments. Cell culture and cytotoxicity assays were conducted at Thermo Fisher Scientific's Custom Services facility (Madison, WI). A single lot of human HepaRG cells (Thermo Fisher Scientific, Frederick, MD) was used for the cell culture experiments. 96-well format collagen type I coated plates of human HepaRG cells were prepared using established methods. Briefly, cryopreserved HepaRG cells were thawed, plated at a density of approximately 100,000 cells/well in HepaRG Thaw, Plate, and General Purpose media (HPRG770, Thermo Fisher Scientific), and incubated for 48 hours. 0.5% DMSO was selected as vehicle control to balance the requisite need of DMSO in HepaRG cultures to maintain differentiation (for example, baseline metabolism, proportions of hepatocytes vs. cholangiocytes), while enabling further hepatic receptor pathway activation (for example, PXR and CAR) in response to chemical exposure. 48 hours after plating, the culture medium was replaced with HepaRG Serum-Free Incudtion Media. Cells were exposed to each test chemical in duplicate and maintained in CO2 incubators for another 48 hours. Chemical plates were thawed to room temperature and 200x concentrations of treatment groups were prepared. 8-point conentration-reponse curves were made with the highest exposure at 100 uM, followed by half-log dilutions, all in 0.5% DMSO. Each test plate contained variouse controls, induction positive controls (1mM phenobarbital), cytotoxicity positive controls ([…] aflatoxin B1), vehicle controls (0.5% DMSO), and total lysis controls (0.5% DMSO). Cell morphology images were taken using an Essen IncuCyte FLR automated microscope, with six 96-well plates imaged in about 24 minutes. Images were captured and exported and JPEG files. Spent culture media was transfered to black-well plates for the LDH assay, and remaining media was sorted at -80 C for later use. Cells were treated with RLT buffer and frozen until shipped for gene expression analysis. Total RNA was isolated from the cell suspension in 75 uL of Buffer RLT (Qiagen, Germantown, MD 20874) by Quintiles/Expression Analysis (Durham, NC) using a custom isolation procedure. Total RNA from each plate well was transferred to a preamplification plate. Fluidigm's 96.96 Dynamic ArrayTM (Fluidigm, Amsterdam, the Netherlands) technology was used for gene expression analyses by quantitative reverse transcription polymerase chain reaction (qRT-PCR, performed by Quintiles/Expression Analysis, Durham, NC)89. Standard TaqManTM Assays (Applied Biosystems/ThermoFisher Scientific, Foster City, CA) were used to assess the expression of 93 genes selected based on their selectivity and sensitivity to important hepatic receptors known to be modulated by environmental chemicals; importance in human hepatocyte functionality; and hepatotoxicity. […]"}
{"smiles": "CCCCCCCCCCCCCCC", "outcome": "inactive"}
{"smiles": "Cc1[nH]nc2c1N=C(c1ccccc1Cl)c1cc([N+](=O)[O-])ccc1N2", "AC50": "7.45 µM (active)"}
{"smiles": "N=C(N)c1ccc(OCCCCCOc2ccc(C(=N)N)cc2)cc1", "AC50": "3.73 µM (active)"}
{"smiles": "CCCCC(CC)C(=O)O", "note": "(stereo unspecified)", "outcome": "inactive"}
{"smiles": "OCC(CO)(CBr)CBr", "outcome": "inactive"}
{"smiles": "O=C1NS(=O)(=O)c2ccccc21", "outcome": "inactive"}
{"smiles": "CC(=O)Nc1ccc(O)cc1", "outcome": "inactive"}
{"smiles": "O=C(CCCN1CCC(O)(c2ccc(Cl)cc2)CC1)c1ccc(F)cc1", "outcome": "inactive"}
{"smiles": "CCCCC=O", "outcome": "inactive"}
{"smiles": "CN(Cc1cnc2nc(N)nc(N)c2n1)c1ccc(C(=O)N[C@@H](CCC(=O)O)C(=O)O)cc1", "outcome": "inactive"}
{"smiles": "CCC(C)c1ccccc1O", "note": "(stereo unspecified)", "outcome": "inactive"}
